# Results: PubChem BioAssay AID2590 (National Center for Advancing Translational Sciences (NCATS), 2010)
# Inconclusive results are not listed. Calls of active or inactive are those of the source. Calls come from the whole dose curve; as a rule, active = well fitted curve in the direction sought with a large enough effect; inconclusive = small, poorly fitted or top-dose-only effect, or another doubt; inactive = no such curve, though single readings can be large or run the other way.
# Biological target: Lysosomal acid glucosylceramidase (Homo sapiens) (UniProt P04062)
# Sequence (P04062 whole entry N409S): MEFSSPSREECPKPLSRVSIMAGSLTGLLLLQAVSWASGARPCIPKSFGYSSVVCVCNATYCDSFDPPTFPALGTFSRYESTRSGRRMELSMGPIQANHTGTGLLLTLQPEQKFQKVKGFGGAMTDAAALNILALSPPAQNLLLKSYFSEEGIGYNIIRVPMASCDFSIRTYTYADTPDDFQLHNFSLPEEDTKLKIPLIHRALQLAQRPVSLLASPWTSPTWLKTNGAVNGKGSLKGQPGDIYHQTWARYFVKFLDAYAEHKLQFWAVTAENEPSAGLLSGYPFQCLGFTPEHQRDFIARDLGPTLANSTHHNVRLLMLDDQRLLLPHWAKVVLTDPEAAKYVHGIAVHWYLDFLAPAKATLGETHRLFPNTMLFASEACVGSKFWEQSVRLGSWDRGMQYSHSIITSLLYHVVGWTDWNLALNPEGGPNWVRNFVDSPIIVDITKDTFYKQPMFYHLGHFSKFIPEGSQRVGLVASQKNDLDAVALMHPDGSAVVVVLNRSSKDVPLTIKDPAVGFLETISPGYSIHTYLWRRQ
# Test: qHTS Assay for Inhibitors and Activators of N370S glucocerebrosidase as a Potential Chaperone Treatment of Gaucher Disease: Primary Screen Confirmation;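 for Potency: enzyme source is Gaucher patient spleen homogenate not purified recombinant protein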;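 for activity change, negative = inhibition: 0% = enzyme with DMSO and -100% = no enzyme basal signal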
# Settings: N370S glucocerebrosidase enzyme activity, fluorogenic substrate; series mostly up to 54 µM; activity change, negative = inhibition: at the top concentration
# Procedure, shortened: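 Patient-spleen homogenate carrying N370S GC (27 ug) in pH 5.0 citrate buffer with 0.01% Tween-20, 1 mM 4-methylumbelliferyl-beta-glucoside, 40 min at 37C; fluorescence 365/440 nm after NaOH/glycine stop; AC50 from Hill fits.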
# Potency is the fitted concentration of half-maximal effect.
Compound,Potency,"activity change, negative = inhibition"
c1ccc(CNc2nc(-c3ccccc3)nc3ccccc23)cc1,10.1 µM (active),
S=C(NCCCc1cnc[nH]1)NCCN(Cc1ccc(Cl)c(Cl)c1)c1ccc(Br)cn1,2.06 µM (active),
Cc1ccc(S(=O)(=O)N2CCN(c3nc(-c4cccnc4)nc4ccccc34)CC2)cc1,16.3 µM (active),
S=C(NCCCc1cnc[nH]1)NCCCN(CCc1ccccc1)c1ccc(Br)cn1,2.25 µM (active),
O=C(c1ccccc1)N1CCN(c2nc(-c3cccs3)nc3ccccc23)CC1,1.42 µM (active),
CCOC(=O)c1ccc(S(=O)(=O)N2CCN(c3nc(-c4cccs4)nc4ccccc34)CC2)cc1,0.819 µM (active),
CC(=O)c1ccccc1S(=O)(=O)N1CCN(c2nc(-c3cccs3)nc3ccccc23)CC1,3.26 µM (active),
Cc1ccc(S(=O)(=O)N2CCN(c3nc(-c4ccc(F)cc4)nc4cc(Cl)ccc34)CC2)cc1,,2.08% (inactive)
CN(CCCN(Cc1ccc(Cl)cc1)c1ccc(Br)cn1)C(=S)NCCCc1cnc[nH]1,2.53 µM (active),
CC(=O)NCCCN(Cc1ccc(Cl)c(Cl)c1)c1ccc(Br)cn1,,0.436% (inactive)
COc1ccc(N(CC(=O)NC2CCCCC2)S(=O)(=O)c2c(C)[nH]c(=O)[nH]c2=O)cc1,11.2 µM (active),
Cc1ccc(S(=O)(=O)N2CCN(c3nc(-c4cccs4)nc4ccccc34)CC2)c(C)c1,0.291 µM (active),
Cc1ccc(S(=O)(=O)N2CCCN(c3nc(-c4cccs4)nc4ccccc34)CC2)cc1,5.66 µM (active),
C#CCOCCOCCOCCNc1nc(N2CCN(C(=O)CCCCCCCCCCNC(=O)[C@H](CCCCN)n3cc(C)nn3)CC2)nc(N2CCN(C(=O)CCCCCCCCCCNC(=O)[C@H](CCCN=C(N)N)n3cc(C[C@@H](C)CC)nn3)CC2)n1,7.3 µM (active),
CCOc1ccc(S(=O)(=O)N2CCN(c3nc(-c4ccccc4)nc4ccccc34)CC2)cc1,4.11 µM (active),
O=[N+]([O-])c1ccccc1S(=O)(=O)N1CCN(c2nc(-c3cccs3)nc3ccccc23)CC1,0.73 µM (active),
O=C(Nc1ccccc1)Nc1ccccc1,inactive,
O=S(=O)(c1ccc2c(c1)OCO2)N1CCN(c2nc(-c3cccs3)nc3ccccc23)CC1,0.291 µM (active),
O=C(NCCCc1cnc[nH]1)NCCCN(Cc1ccc(Cl)cc1)c1ccc(Br)cn1,1.01 µM (active),
NCCCN(Cc1ccc(Cl)c(Cl)c1)c1ccc(Br)cn1,18.3 µM (active),
Cc1ccc(S(=O)(=O)N2CCN(c3nc(C(N)=O)nc4ccccc34)CC2)cc1,13 µM (active),
O=S(=O)(c1cccs1)N1CCN(c2nc(-c3cccs3)nc3ccccc23)CC1,0.819 µM (active),
O=S(=O)(c1ccc(Br)cc1)N1CCN(c2nc(-c3cccs3)nc3ccccc23)CC1,1.3 µM (active),
S=C(NCCCc1cnc[nH]1)NCCCN(Cc1ccc(Cl)cc1)c1ccc(Br)cc1,1.13 µM (active),
O=[N+]([O-])c1ccccc1S(=O)(=O)N1CCN(c2nc(-c3ccccc3)nc3ccccc23)CC1,5.69 µM (active),
CCc1ccc(NC(=O)CN(c2ccc(OC)cc2)S(=O)(=O)c2c(C)[nH]c(=O)[nH]c2=O)cc1,6.51 µM (active),
Cc1cc2nn(-c3ccc(Cl)cc3)nc2cc1N,,6.68% (inactive)
Cc1ccc(S(=O)(=O)N2CCN(c3nc(-c4ncco4)nc4ccccc34)CC2)cc1,9.02 µM (active),
O=S(=O)(c1ccc(F)cc1)N1CCN(c2nc(-c3cccs3)nc3cc(Cl)ccc23)CC1,,-13.8% (inactive)
